Test results as given in PubChem BioAssay.
The source made the active and inactive calls.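 The calls were made as follows, unless noted: active = NADPH fluorescence slope more negative than the mean of all samples by about 3 SD, 99.7% confidence; inactive = the rest.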

Legend:
[1] = inhibitors of TNFa-induced NFkB p65 translocation, primary screen, imaging, HUVEC, MLSMR starter and 10KST1 sets (AID 438;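 active = inhibition above 20% together with a positive visual image hit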;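 also: compound added about 3h40 before a 20 min TNFalpha stimulation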;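 as to inhibition: signal is the nuclear over cytoplasmic p65 intensity ratio per well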); details: HUVEC TNFa-induced p65 nuclear translocation; cell count: measured here: nuclei count (cytotoxicity indicator), at 2.08 µM; inhibition: at 2 µM, stronger effect = higher value, 0% TNFa-plus-vehicle, 100% no-TNFa wells
[2] = reduction of polyQ htt aggregates in cells – imaging, exon1htt(103Q)mCFP cells, high-content imaging, primary screen (AID 483;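 active = visual image review flags a hit and inhibition of aggregation exceeds 20%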;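 also: compound exposure lasted 3 days before fixation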;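 as to nuclei count: percent of the per-plate median nuclei count of sample wells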); details: exon1htt(103Q)mCFP cell line, aggregate imaging, at 2 µM; inhibition of aggregation: stronger effect = higher value; nuclei count: measured here: cell count, toxicity
[3] = endothelial E-selectin expression blockers – imaging, HUVEC, immunofluorescence, MLSMR starter and 10KST1 sets, primary screen (AID 487;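 active = visually confirmed hit in the image check and inhibition above 20%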;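 as to inhibition: signal is fraction of cell area covered by stained E-selectin grains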;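 as to nuclei count: 100% = median nuclei count of all wells on the same plate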); details: HUVEC TNFalpha-induced E-selectin immunofluorescence imaging, at 2 µM; inhibition: stronger effect = higher value; nuclei count: measured here: cell number, toxicity
[4] = biological target: Voltage-gated potassium channel subunit beta-2 (Rattus norvegicus) (UniProt P62483); assay: inhibitors of rat Kvbeta2 reductase activity – biochemical, NADPH fluorescence, primary screen (AID 622;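 active = fluorescence slope higher than the sample average by over 3 SD, cut at about -0.22 in these data, passing the limit was not always enough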;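 also: slope of raw intensity against log time taken from 70 to 1610 s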); details: recombinant KvBeta, 4-cyanobenzaldehyde reduction, at 10 µM, stronger effect = higher value
Voltage-gated potassium channel subunit beta-2 (Rattus norvegicus), sequence (P62483 whole entry, looked up): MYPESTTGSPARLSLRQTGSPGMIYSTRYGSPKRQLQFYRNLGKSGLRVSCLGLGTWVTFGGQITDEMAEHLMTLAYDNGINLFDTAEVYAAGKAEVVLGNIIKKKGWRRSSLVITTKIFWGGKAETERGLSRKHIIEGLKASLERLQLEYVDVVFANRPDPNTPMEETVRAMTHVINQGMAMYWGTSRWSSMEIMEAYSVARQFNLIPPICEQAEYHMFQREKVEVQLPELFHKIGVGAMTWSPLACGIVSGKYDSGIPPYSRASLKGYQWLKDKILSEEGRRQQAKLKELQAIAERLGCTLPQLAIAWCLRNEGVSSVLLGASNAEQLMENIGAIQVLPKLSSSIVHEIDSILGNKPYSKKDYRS

[5] = biological target: Voltage-gated potassium channel subunit beta-2 (Rattus norvegicus) (UniProt P62483); assay: enhancers of rat Kvbeta2 NADPH turnover – biochemical, NADPH fluorescence, primary screen (AID 623); details: Recombinant KvBeta, NADPH fluorescence decrease slope, 10 min; at 10 µM; stronger effect = lower value;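 also: fluorescence intensity change per second fitted from 20 to 320 s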
[6] = biological target: Alpha-2C adrenergic receptor (Homo sapiens) (UniProt P18825); assay: compounds altering alpha2C-coupled GIRK flux – cell-based, HEK293 alpha2C/GIRK1/2, thallium flux, primary screen (AID 624;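 active = fluorescence slope after compound addition differing from the mean of all screened samples at 99.7% confidence, in either direction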;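 also: slope of fluorescence ratio to pre-addition baseline per second over 15 to 24 s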); details: thallium flux BTC fluorescence, at 10 µM, actives lie on both sides
Alpha-2C adrenergic receptor (Homo sapiens), sequence (P18825 whole entry, looked up): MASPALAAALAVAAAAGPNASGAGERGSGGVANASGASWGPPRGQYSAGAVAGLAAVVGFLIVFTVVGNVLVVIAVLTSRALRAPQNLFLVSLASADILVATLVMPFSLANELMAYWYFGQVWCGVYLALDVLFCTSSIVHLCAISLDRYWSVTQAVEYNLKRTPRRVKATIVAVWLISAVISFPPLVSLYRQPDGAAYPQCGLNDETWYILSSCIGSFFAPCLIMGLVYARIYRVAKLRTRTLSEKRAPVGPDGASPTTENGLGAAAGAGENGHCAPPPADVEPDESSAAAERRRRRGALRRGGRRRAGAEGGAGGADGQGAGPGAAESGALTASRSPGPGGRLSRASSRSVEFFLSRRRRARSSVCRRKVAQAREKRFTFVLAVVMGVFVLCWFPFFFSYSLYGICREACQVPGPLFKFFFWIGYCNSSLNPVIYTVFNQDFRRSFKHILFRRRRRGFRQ

[7] = blockers of RIG-like receptor reporter activation – cell-based, Sendai virus stimulus, luciferase, 10K MLSCN set, TLR/RLR signaling modifier project, primary screen (AID 602276;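 active = inhibition at or above 50% at 10 µM; inactive = inhibition below 50%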;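 also: firefly luciferase from ISG56 promoter only with Renilla not read in this screen; 0% = Sendai virus plus DMSO and 100% = medium plus DMSO without virus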); details: HEK293 RL24 IRF3 luciferase reporter, at 10 µM, stronger effect = higher value
[8] = TLR3 IRF3 reporter activation blockers – cell-based, poly I:C stimulus, luciferase, 10K MLSCN set, primary screen (AID 602277;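 active = inhibition of the reporter signal at or above 50%; inactive = inhibition below 50%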); details: HEK293-TLR3 RL24 IRF3 luciferase reporter, at 10 µM, stronger effect = higher value

SMILES | cell count [1] | inhibition [1] | inhibition of aggregation [2] | nuclei count [2] [%] | inhibition [3] | nuclei count [3] [%] | fluorescence slope [4] | NADPH fluorescence slope [5] | slope [6] | inhibition [7] | inhibition [8]
COc1ccc(OC)c(C(=O)CSc2nc3ncccc3[nH]2)c1 | 238 | 9.5% (inactive) | 16.2% (inactive) | 113 | 52.6% (inactive) | 99.6 | -0.488 (inactive) | -7e-05 (inactive) | 0.00695 (inactive) | -7.2% (inactive) | -19.6% (inactive)
COc1ccc2[nH]c(=O)c(CN(Cc3cccs3)Cc3nnnn3C(C)(C)C)cc2c1 | 713 | 29.2% (inactive) | 1.1% (inactive) | 111 | 12.5% (inactive) | 88.8 | -0.417 (inactive) | -3.6e-05 (inactive) | 0.00579 (inactive) | 10% (inactive) | 7.17% (inactive)
CCSc1nnc(N2C(=O)CC(c3ccsc3)C3=C2CC(C)(C)CC3=O)s1 (centres undefined) | 558 | 0% (inactive) | 4.8% (inactive) | 109 | -46.6% (inactive) | 115 | -0.55 (inactive) | -4.6e-05 (inactive) | 0.00599 (inactive) | 11.7% (inactive) | 35.7% (inactive)
O=C(Nc1ccc(F)cc1F)NC1CC(=O)N(Cc2ccccc2)C1 (centres undefined) | 664 | 1.6% (inactive) | 22.4% (inactive) | 66.3 | 4.4% (inactive) | 103 | -0.571 (inactive) | -1.6e-05 (inactive) | 0.0068 (inactive) | -12.5% (inactive) | 1.35% (inactive)
Cc1nnc(N(C)C(=O)c2cccnc2)s1 | 704 | -7.5% (inactive) | 8.5% (inactive) | 109 | -47.1% (inactive) | 109 | -0.547 (inactive) | 3.7e-05 (inactive) | 0.0062 (inactive) | -6.83% (inactive) | -1.4% (inactive)
Cc1nc(NC2=NCN(CCN3CCOCC3)CN2)nc2c(C)cccc12 | 417 | 4.5% (inactive) | -1.2% (inactive) | 72.4 | -24.5% (inactive) | 108 | -0.419 (inactive) | -3.7e-05 (inactive) | 0.00391 (inactive) | 23.8% (inactive) | 41.1% (inactive)
CCn1c(CCC(=O)Nc2nc3c(s2)CCCC3)nc2cc(S(=O)(=O)N(C)C)ccc21 | 288 | 1.4% (inactive) | -9% (inactive) | 103 | -54.4% (inactive) | 123 | -0.398 (inactive) | -3e-05 (inactive) | 0.00627 (inactive) | 14.6% (inactive) | 18.8% (inactive)
CC(=O)c1cccc(NC(=O)NCc2ccccn2)c1 | 655 | -6.1% (inactive) | -1.1% (inactive) | 132 | -41.1% (inactive) | 119 | -0.424 (inactive) | -4.2e-05 (inactive) | 0.00223 (inactive) | -8.72% (inactive) | -125% (inactive)
Cn1nc(-c2ccc(N3CCCCC3)c(NC(=O)c3ccco3)c2)c2ccccc2c1=O | 672 | -15.6% (inactive) | -14.2% (inactive) | 62.8 | 32.2% (inactive) | 84.4 | -0.5 (inactive) | -5.2e-06 (inactive) | 0.00571 (inactive) | 13.4% (inactive) | 75.2% (active)
CCOCCn1c(CN2CCC(Cc3ccccc3)CC2)nc2c1c(=O)n(C)c(=O)n2C | 598 | 10.6% (inactive) | 25.3% (inactive) | 84.1 | 7.1% (inactive) | 108 | -0.473 (inactive) | -2.3e-05 (inactive) | 0.00435 (inactive) | 19.8% (inactive) | 22.9% (inactive)
Cc1ccnc(N2CCN(C(=O)CSc3nc4ccccc4nc3N3CCCCC3)CC2)c1 | 451 | -9.8% (inactive) | -14.3% (inactive) | 113 | -13.7% (inactive) | 100 | -0.333 (inactive) | 9.1e-07 (inactive) | 0.00385 (inactive) | 9.18% (inactive) | 4.58% (inactive)
COc1ccc(S(=O)(=O)NCCOc2ccccc2)cc1OC | 310 | -3.3% (inactive) | 8.7% (inactive) | 95.3 | -41.2% (inactive) | 96.1 | -0.439 (inactive) | -3.7e-05 (inactive) | 0.00599 (inactive) | 12.3% (inactive) | 22.2% (inactive)
CC(=O)CCc1ccc(OCCCCn2cncn2)cc1 | 513 | 6.8% (inactive) | 15.6% (inactive) | 92.1 | -58.4% (inactive) | 116 | -0.625 (inactive) | -1.7e-05 (inactive) | 0.00807 (inactive) | 1.5% (inactive) | -5.67% (inactive)
O=C(CSc1nc(O)cc(=O)n1-c1ccccc1)N1CCCCC1 | 635 | -8.1% (inactive) | -16.4% (inactive) | 103 | -85.5% (inactive) | 109 | -0.536 (inactive) | -5.1e-05 (inactive) | 0.00543 (inactive) | 12.3% (inactive) | 21% (inactive)
COc1ccc(CCNc2oc(Cc3cccc4ccccc34)nc2C#N)cc1OC | 718 | 13.9% (inactive) | 8.4% (inactive) | 81.2 | 24.2% (inactive) | 88.7 | -0.396 (inactive) | -8.6e-06 (inactive) | 0.00516 (inactive) | 17.3% (inactive) | 6.78% (inactive)
Nc1nc(Nc2ccc(Cl)cc2Cl)nc(C(F)(F)F)n1 | 348 | 0.6% (inactive) | -0.7% (inactive) | 96.9 | -19.5% (inactive) | 105 | -0.348 (inactive) | -1.8e-06 (inactive) | 0.00538 (inactive) | -32.5% (inactive) | -84.9% (inactive)
CCOc1cc(NC(=O)c2ccco2)c(OCC)cc1NC(=O)COc1ccccc1C | 388 | 0% (inactive) | -11.9% (inactive) | 107 | -74.7% (inactive) | 129 | -0.00358 (active) | 3.9e-06 (inactive) | 0.00663 (inactive) | -1.87% (inactive) | -75.9% (inactive)
O=C(NCC1CCCO1)c1cccc(N2C(=O)C3C4C=CC(C4)C3C2=O)c1 (centres undefined) | 628 | 8.8% (inactive) | 0% (inactive) | 101 | -16.1% (inactive) | 118 | -0.42 (inactive) | -4e-05 (inactive) | 0.00583 (inactive) | 8.37% (inactive) | 10.8% (inactive)
O=C(Nc1ccccc1)c1cccc(N2CCCC2=O)c1 | 363 | -6.9% (inactive) | -3.4% (inactive) | 101 | -74.1% (inactive) | 88 | -0.457 (inactive) | 3.8e-05 (inactive) | 0.00552 (inactive) | -43.5% (inactive) | -128% (inactive)
